Results from the supplement of paper PMC11001985.

compound: C#CCNC(=O)CCSSCCC(=O)NCCc1ccc(C=O)c(C=O)c1; test: lysine labeling ratio R10:1 (500 µM / 50 µM probe), SILAC-ABPP in living cells; higher = lower intrinsic lysine reactivity toward the probe, active = 2 or less; details: HeLa; probe concentrations 500 vs 50 µM
Method in brief: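 The two probe levels, 50 µM and 500 µM, of an alkyne-tagged, disulfide-linked lysine probe were applied to living light and heavy SILAC HeLa cells in PBS at room temperature, and the labels were run in both forward and reverse orientation. Mixed lysates underwent biotin-azide click chemistry, trypsin digestion, neutravidin capture, DTT release and alkylation before LC-MS/MS on a TIMS-TOF Pro. R is the filtered median high-probe/low-probe MS1 peptide ratio for each lysine, summarised as the median over forward and reverse replicates. Nothing above 20 is reported; such values are set to 20.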

UniProt O75369, sequence (O75369 whole entry): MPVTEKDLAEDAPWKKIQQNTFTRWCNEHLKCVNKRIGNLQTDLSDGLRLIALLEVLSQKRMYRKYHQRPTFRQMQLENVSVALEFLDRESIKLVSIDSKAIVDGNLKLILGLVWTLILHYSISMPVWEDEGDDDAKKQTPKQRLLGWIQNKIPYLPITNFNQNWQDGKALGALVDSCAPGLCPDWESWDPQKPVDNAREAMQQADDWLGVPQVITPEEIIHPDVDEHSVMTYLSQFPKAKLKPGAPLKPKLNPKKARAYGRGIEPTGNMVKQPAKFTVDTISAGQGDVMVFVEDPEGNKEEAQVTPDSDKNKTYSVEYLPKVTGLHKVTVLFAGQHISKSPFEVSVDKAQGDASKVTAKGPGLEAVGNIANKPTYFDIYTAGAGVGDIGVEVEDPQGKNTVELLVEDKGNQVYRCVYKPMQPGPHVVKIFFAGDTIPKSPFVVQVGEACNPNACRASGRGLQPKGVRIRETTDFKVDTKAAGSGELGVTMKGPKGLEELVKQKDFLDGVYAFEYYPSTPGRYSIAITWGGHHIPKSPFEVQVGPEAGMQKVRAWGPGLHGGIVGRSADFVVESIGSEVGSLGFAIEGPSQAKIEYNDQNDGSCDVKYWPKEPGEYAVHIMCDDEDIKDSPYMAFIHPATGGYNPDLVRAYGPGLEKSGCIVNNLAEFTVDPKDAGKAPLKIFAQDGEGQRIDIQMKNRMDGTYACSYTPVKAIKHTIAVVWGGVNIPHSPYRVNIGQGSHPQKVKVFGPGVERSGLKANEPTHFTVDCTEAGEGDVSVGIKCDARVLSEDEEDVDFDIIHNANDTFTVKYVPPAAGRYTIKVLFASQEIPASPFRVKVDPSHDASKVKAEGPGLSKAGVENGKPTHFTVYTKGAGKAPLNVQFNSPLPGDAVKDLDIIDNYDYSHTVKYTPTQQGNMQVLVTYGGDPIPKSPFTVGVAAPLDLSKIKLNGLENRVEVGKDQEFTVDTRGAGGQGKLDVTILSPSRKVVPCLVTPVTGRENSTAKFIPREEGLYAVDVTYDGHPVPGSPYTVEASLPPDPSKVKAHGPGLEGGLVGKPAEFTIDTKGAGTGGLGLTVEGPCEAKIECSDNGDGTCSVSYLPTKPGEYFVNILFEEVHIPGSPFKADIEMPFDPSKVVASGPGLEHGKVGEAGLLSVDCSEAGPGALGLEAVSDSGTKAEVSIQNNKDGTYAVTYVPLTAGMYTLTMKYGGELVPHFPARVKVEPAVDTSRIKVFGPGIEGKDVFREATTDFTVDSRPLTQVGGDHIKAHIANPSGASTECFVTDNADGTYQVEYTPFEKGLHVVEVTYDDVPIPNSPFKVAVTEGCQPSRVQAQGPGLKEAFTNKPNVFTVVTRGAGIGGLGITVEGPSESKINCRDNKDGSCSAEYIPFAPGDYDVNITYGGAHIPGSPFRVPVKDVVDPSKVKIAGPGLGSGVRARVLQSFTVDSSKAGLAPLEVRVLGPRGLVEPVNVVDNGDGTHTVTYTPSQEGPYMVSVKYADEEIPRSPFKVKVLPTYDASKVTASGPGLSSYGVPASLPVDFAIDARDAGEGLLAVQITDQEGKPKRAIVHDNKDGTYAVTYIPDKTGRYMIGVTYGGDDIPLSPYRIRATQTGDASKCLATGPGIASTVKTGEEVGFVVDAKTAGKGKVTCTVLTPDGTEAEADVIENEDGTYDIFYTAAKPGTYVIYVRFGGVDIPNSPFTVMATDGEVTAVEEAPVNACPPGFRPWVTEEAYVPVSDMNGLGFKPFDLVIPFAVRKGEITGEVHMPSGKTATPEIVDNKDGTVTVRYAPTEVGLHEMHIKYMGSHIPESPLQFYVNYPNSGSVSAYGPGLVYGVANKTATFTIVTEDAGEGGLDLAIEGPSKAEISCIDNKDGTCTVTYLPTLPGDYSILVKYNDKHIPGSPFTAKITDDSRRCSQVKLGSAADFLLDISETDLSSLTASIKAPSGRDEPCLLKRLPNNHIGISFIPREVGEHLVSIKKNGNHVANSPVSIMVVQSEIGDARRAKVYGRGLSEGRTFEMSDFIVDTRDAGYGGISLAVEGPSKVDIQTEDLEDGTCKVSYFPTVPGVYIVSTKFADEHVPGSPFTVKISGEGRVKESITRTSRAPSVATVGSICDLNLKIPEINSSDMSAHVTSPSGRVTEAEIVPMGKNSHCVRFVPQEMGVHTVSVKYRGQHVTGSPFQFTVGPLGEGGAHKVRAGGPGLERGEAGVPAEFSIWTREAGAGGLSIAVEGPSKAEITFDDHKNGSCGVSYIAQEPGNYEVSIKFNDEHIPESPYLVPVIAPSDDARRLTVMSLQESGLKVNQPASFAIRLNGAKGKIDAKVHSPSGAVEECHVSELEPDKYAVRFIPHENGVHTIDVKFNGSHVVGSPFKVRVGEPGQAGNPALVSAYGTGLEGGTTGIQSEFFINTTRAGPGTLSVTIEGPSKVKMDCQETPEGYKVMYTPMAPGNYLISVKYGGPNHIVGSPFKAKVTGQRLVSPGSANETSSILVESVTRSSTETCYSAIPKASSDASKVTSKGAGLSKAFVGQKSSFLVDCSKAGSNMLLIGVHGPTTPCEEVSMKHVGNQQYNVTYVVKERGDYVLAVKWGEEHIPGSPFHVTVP
UniProt P61604, sequence (P61604 whole entry): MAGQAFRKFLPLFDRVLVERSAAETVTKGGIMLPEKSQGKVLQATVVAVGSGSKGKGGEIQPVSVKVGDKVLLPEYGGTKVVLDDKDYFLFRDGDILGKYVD
UniProt P12277, sequence (P12277 whole entry): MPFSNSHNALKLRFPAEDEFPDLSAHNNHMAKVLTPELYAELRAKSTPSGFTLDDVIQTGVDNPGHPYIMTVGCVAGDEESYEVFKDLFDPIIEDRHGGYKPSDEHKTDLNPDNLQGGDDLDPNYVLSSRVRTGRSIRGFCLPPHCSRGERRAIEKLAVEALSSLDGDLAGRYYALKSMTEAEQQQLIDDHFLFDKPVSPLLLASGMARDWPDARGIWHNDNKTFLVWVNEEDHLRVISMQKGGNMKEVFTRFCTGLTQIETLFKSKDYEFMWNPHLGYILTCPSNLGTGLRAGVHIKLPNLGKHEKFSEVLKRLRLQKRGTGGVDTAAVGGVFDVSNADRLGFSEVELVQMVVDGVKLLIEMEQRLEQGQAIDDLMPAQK
UniProt Q6NZI2, sequence (Q6NZI2 whole entry): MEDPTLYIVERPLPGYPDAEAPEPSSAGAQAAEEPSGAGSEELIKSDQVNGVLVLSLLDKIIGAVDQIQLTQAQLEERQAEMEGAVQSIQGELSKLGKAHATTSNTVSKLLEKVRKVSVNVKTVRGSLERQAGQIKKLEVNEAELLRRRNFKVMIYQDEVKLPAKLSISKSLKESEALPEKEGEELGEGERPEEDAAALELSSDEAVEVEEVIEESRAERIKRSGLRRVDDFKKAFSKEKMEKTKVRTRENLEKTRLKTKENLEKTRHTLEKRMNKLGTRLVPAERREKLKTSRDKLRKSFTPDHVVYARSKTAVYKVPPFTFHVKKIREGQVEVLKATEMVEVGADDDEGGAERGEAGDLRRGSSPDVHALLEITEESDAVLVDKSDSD
UniProt P26599, sequence (P26599 whole entry): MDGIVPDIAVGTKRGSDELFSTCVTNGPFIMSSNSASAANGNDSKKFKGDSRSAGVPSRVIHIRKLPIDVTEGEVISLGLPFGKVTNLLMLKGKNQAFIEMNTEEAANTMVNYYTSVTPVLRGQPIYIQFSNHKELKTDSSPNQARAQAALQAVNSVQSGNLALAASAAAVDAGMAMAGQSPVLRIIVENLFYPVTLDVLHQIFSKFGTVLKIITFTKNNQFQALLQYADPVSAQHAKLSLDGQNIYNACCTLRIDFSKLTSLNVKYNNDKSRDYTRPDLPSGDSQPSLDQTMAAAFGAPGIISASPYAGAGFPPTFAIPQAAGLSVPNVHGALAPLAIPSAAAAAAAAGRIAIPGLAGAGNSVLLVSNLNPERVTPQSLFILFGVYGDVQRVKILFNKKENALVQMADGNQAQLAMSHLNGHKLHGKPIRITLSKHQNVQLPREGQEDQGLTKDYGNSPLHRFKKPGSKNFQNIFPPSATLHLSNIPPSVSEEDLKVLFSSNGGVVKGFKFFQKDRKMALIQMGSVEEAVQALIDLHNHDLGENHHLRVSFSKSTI
UniProt Q15286, sequence (Q15286 whole entry): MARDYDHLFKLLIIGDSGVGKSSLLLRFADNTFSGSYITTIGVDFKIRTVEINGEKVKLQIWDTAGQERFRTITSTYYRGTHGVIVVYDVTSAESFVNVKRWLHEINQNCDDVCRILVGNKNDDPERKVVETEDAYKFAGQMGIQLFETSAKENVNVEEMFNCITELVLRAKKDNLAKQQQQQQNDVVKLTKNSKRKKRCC
UniProt O75367, sequence (O75367 whole entry): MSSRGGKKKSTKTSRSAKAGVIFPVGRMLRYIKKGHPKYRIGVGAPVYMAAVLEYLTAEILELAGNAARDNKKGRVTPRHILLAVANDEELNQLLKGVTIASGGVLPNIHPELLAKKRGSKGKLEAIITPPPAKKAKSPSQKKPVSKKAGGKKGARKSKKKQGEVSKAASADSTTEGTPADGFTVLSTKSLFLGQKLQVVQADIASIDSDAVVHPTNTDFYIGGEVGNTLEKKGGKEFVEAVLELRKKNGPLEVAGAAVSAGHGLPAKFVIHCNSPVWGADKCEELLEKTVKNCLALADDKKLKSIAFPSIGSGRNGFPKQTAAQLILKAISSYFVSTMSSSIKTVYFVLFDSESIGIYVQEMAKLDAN
UniProt P26641, sequence (P26641 whole entry): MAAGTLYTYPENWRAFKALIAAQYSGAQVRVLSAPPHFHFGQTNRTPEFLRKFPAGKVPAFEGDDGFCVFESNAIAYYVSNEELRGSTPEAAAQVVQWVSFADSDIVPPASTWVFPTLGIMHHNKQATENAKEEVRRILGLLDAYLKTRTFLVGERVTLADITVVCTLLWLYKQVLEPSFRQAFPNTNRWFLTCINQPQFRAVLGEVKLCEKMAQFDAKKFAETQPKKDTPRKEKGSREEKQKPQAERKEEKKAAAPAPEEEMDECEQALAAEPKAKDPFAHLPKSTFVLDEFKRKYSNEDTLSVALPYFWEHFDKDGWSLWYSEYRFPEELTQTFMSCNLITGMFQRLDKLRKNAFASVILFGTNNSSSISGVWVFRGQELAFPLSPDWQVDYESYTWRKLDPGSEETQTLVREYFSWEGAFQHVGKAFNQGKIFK

Lysine labeling ratio R10:1, active:
UniProt Q15286 (lysine site: K121) 0.72, RUVBL1 (lysine site: K182) (UniProt Q9Y265) 0.748, GALNT7 (lysine site: K624) (UniProt Q86SF2) 1.81, UniProt P05106 (lysine site: K98) 1.59, UniProt Q9H336 (lysine site: K468) 1.33, ITGA2 (lysine site: K261) (UniProt P17301) 1.26, ITGB1 (lysine site: K136) (UniProt P05556) 1.75, CKAP4 (lysine site: K339) (UniProt Q07065) 1.14, EEF2 (lysine site: K42) (UniProt P13639) 1.82, IARS (lysine site: K903) (UniProt P41252) 1.66, CD55 (lysine site: K160) (UniProt P08174) 1.09, EEF2 (lysine site: K439) (UniProt P13639) 1.76, CKB (lysine site: K313) (UniProt P12277) 1.31

Lysine labeling ratio R10:1, inactive:
ARL6IP5 (lysine site: K158) (UniProt O75915) 2.7, TKT (lysine site: K144) (UniProt P29401) 10.4, L1CAM (lysine site: K530) (UniProt P32004) 7.51, COL5A1 (lysine site: K905) (UniProt P20908) 3.42, FLNB (lysine site: K2088) (UniProt O75369) 2.27, CLMP (lysine site: K172) (UniProt Q9H6B4) 4.28, UniProt P02768 (lysine site: K499) 7.98, RPL5 (lysine site: K188) (UniProt P46777) 4.22, PTBP1 (lysine site: K137) (UniProt P26599) 3.2, MSN (lysine site: K400) (UniProt P26038) 3.75, ITGAV (lysine site: K718) (UniProt P06756) 2.95, H2AFY (lysine site: K18) (UniProt O75367) 3.07, APOB (lysine site: K1642) (UniProt P04114) 2.17, UniProt P62826 (lysine site: K99) 2.78, HSP90B1 (lysine site: K142) (UniProt P14625) 2.93, THBS1 (lysine site: K201) (UniProt P07996) 3.89, UniProt Q6NZI2 (lysine site: K299) 4.52, HSPD1 (lysine site: K130) (UniProt P10809) 4.23, FLNB (lysine site: K409) (UniProt O75369) 2.05, LAMA5 (lysine site: K113) (UniProt O15230) 4.71, TLN1 (lysine site: K428) (UniProt Q9Y490) 2.34, UniProt P16144 (lysine site: K46) 10.1, EEF1G (lysine site: K437) (UniProt P26641) 3.73, HDGF (lysine site: K197) (UniProt P51858) 2.54, UniProt P49720 (lysine site: K77) 2.88, HSPE1 (lysine site: K8) (UniProt P61604) 4.22, FAT4 (lysine site: K2512) (UniProt Q6V0I7) 2.31
